PubChem BioAssay AID734 (The Scripps Research Institute Molecular Screening Center, 2007)
Out of some 5,100 compounds screened, fewer than 10 were called active.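 The calls were made as follows: active = inhibition above the mean inhibition over all tested compounds plus 3 SD (cut at about 75% in these data); inactive = the rest.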 A selection follows.

These molecules were tested against Collagenase 3 (Homo sapiens) (UniProt P45452) (assay: MMP13 inhibitors among fluorescent compounds, confirmation, biochemical, possible fluorescent artifacts, delta fluorescence (AID 734;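 also: 0% = DMSO only wells and 100% = 8 µM reference MMP13 inhibitor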)). Details: MMP13 fTHP FRET cleavage, delta fluorescence 4 h; active compounds read high;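 each compound tested at 4 µM nominal in triplicate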.

inhibition, active:
CCOC(=O)CSc1nc(-c2ccc3c(c2)OCO3)ccc1C#N 86.3%, COc1ccc(-c2ccc(-c3noc(-c4ccccc4C)n3)c(OC)n2)cc1 79.6%

inhibition, inactive:
CC(C)COc1ccc(-c2nnc(-c3ccco3)o2)cc1 3.48%, Cc1oc2c(CN3CCCC3)c(O)ccc2c(=O)c1-c1ccc(Br)cc1 11.1%, CCOC(=O)N1CCC(N2C(=O)c3ccccc3C2Nc2ccc3c(C)cc(=O)oc3c2)CC1 (stereo unspecified) -77%, Cc1ccc(-n2c(Cc3cccn3C)nnc2SCC(=O)Nc2ccc3c(c2)OCO3)cc1 3.78%, c1ccc(-n2nnnc2SCc2cn3cccnc3n2)cc1 9.28%, CC1CCCN(C/C(O)=C(\C#N)c2nc3ccccc3[nH]2)C1 (stereo unspecified) 4.57%, Cc1cc(NC(=O)CSc2ccc3nnc(-c4cccnc4)n3n2)no1 0.22%, COc1ccc(-c2cn3c(C)c(C(=O)Nc4cc(NC(C)=O)ccc4OC)sc3n2)cc1 14.3%, CC(C)CCSc1nc2c(c(=O)[nH]c(=O)n2C)n1CCc1ccccc1 5.17%, N#CCSc1nc2[nH]ncc2c(=O)n1-c1ccccc1Br 5.49%, CC(=O)Nc1nc2n(n1)C(c1ccccc1)C=C(c1ccccc1)N2 (stereo unspecified) 0.41%, CCOC(=O)c1sc(C)c(C(N)=O)c1NC1=NCCCCC1 2.74%, COc1ccc2cc3cc(C(=O)NCCN4CCc5ccccc5C4)oc3nc2c1 -102%, Cn1c(=O)c2c(nc(SCCN3CCOCC3)n2Cc2ccccc2Cl)n(C)c1=O 4.43%, CC1CCCC(C)N1C(=O)CSc1nnc(-c2c[nH]c3ccccc23)o1 (stereo unspecified) 5.55%, CCOc1ccc(C2CC(c3cccc(Cl)c3)n3nc(N)nc3N2)cc1 (stereo unspecified) 4.79%, O=C(OCCn1cncn1)c1cc2ccccc2oc1=O -0.22%, CN(C)CCCN1C(=O)c2oc3ccc(F)cc3c(=O)c2C1c1cccnc1 (stereo unspecified) 5.18%, COc1ccccc1C(=O)Nc1ccc(S(=O)(=O)N2CCOCC2)cc1 -0.87%, CCCCN(CC)CCNC(=O)c1cc2c(=O)n(C)c3ccccc3c2n1C 9.76%, CCOc1ccc(CC(=O)N2CCN(c3ccc(N4CCOCC4)nn3)CC2)cc1OCC 11.4%, O=S(=O)(c1ccccc1C(F)(F)F)N1CCOCC1 6.08%, COc1cccc(=O)c2c(C)oc(C)c12 6.64%, COc1ccc(O)c(C(=O)c2cc(C#N)c(=O)n(-c3c(C)n(C)n(-c4ccccc4)c3=O)c2)c1 6.02%
